We go through 32 compounds from the supplement of paper PMC7156485.

Unmarked numbers belong to inactive results.
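Note: TDF is a line of transformed human dermal fibroblasts of mesenchymal origin.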

The test system of this experiment is HCC1569. The experiment is described as follows: H1.0 immunofluorescence intensity relative to DMSO (% of DMSO); higher = stronger H1.0 induction, active = 140 or more. Conditions: concentration: 10 µM; 24 h. Put shortly:
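Cells were seeded at 800 per well in 384-well plates with RPMI containing 10% FBS; both HCC1569 and TDF lines were used. Compounds were added at 10 µM for 24 h at 37 °C, in triplicate, before fixation in 3.7% formaldehyde and staining with a rabbit anti-H1.0 antibody, an AlexaFluor 647 secondary and DAPI. H1.0 nuclear intensity or cell number is reported as percent of the plate control using the median of replicates, and HCC1569 values were smoothed for positional effects.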
With `CN1CCCCC1CCN1c2ccccc2Sc2ccc(S(C)=O)cc21.O=S(=O)(O)c1ccccc1` (configuration not stated) [Mesoridazine besylate], the H1.0 immunofluorescence intensity is 109. In the case of `CN(C)[C@@H](CCOc1cccc2ccccc12)c1ccccc1.Cl` it was 142 (active); in that of `NC(CCC(=O)NC(CS)C(=O)NCC(=O)O)C(=O)O` (configuration not stated) [Glutathione], 93; in that of `O=c1cc(-c2ccccc2)oc2cc(O)c(O)c(O)c12` [Baicalein], 99.6.

Turning to `CC1COc2c(C3(N)CC3)c(F)cc3c(=O)c(C(=O)O)cn1c23` (configuration not stated) [Pazufloxacin], the H1.0 immunofluorescence intensity was 104. As for `COc1cc(NS(=O)(=O)c2ccc(N)cc2)nc(OC)n1` [Sulfadimethoxine], the H1.0 immunofluorescence intensity is 92.3. In the case of `CCCn1c(=O)c2[nH]c(-c3ccc(OCC(=O)Nc4ccc(C#N)cc4)cc3)nc2n(CCC)c1=O`, the H1.0 immunofluorescence intensity was 102. Next, `O=C(O)Cc1c[nH]c2ccccc12` [Indole-3-acetic acid]: 84.8; `CCC(=O)Nc1ccc2ncnc(Nc3cccc(Br)c3)c2c1`: 128. `Cc1cccc(Nc2ccccc2C(=O)O)c1C` [Mefenamic acid]: the H1.0 immunofluorescence intensity was 90.5. Next, `COC1=C(OC)C(=O)C(CCCCCCCCCCO)=C(C)C1=O` [Idebenone]: 102; `Cl.Cl.NCCSSCCN` [Cystamine dihydrochloride]: 101. In the case of `CCCCCCCCCCCC=CCCCCCC(=O)O` [7(E)-Nonadecenoic acid], the H1.0 immunofluorescence intensity is 94.3.

Take `CC1CC2C(C(O)CC3(C)C2CCC3(O)C(=O)CO)C2(C)C=CC(=O)C=C12` (configuration not stated) [Methylprednisolone]: the H1.0 immunofluorescence intensity was 114. For the compound `COc1cc2nc(N3CCN(C(=O)C4CCCO4)CC3)nc(N)c2cc1OC` (configuration not stated) [Terazosin], the H1.0 immunofluorescence intensity was 98.2. In the case of `O=C(Nc1nc2ccc(NC(=O)C34CC5CC(CC(C5)C3)C4)cc2s1)c1ccccc1` it was 146 (active); in that of `CCOC(=O)C(CCc1ccccc1)NC(C)C(=O)N1CCCC1C(=O)O` (configuration not stated) [Enalapril], 118; in that of `O=C(O)c1cc(=O)c2ccccc2[nH]1` [Kynurenic acid], 94.5. As for `O=C(CCN1CCN(C(=O)OCc2cc(Cl)cc(Cl)c2)CC1)c1ccc2[nH]c(=O)oc2c1`, the H1.0 immunofluorescence intensity was 168 (active). Next, `CC(C)NNC(=O)c1ccncc1.O=P(O)(O)O` [Iproniazid phosphate]: 85; `Cn1c(=O)[nH]c2ncn(C)c2c1=O` [1,7-Dimethylxanthine]: 85.7. In the case of `Nc1ccccc1NC(=O)CCCCCCC(=O)Nc1ccccc1` [N~1~-(2-aminophenyl)-N~8~-phenyloctanediamide] it was 145 (active); in that of `CN1CCCC1CCOC(C)(c1ccccc1)c1ccc(Cl)cc1` (configuration not stated) [Clemastine], 112; in that of `C#CC1(O)CCC2C3C(C)CC4=C(CCC(=O)C4)C3CCC21C` (configuration not stated) [Tibolone], 110. In the case of `CCn1c(=O)[nH]c2cc(Cl)c(Cl)cc21` it was 95.7.

For the compound `CC1(C)CC(NC(=O)C(=O)Nc2ccc(Cl)cc2)CC(C)(C)N1`, the H1.0 immunofluorescence intensity was 99.1.

As for `COC1=C(OC)C(=O)c2ccccc2C1=O` [2,3-Dimethoxy-1,4-naphthoquinone], the H1.0 immunofluorescence intensity was 128. For `O=C(O)CCCC=CCC1C(O)CC(F)C1C=CC(O)C1Cc2ccccc2C1` (configuration not stated), the H1.0 immunofluorescence intensity was 97.3. Next, `CCCCN1CCCCC1C(=O)Nc1c(C)cccc1C` (configuration not stated) [Bupivacaine]: 120; `NC(N)=Nc1nc(CSCCC(N)=NS(N)(=O)=O)cs1`: 108. On to `Cc1oncc1C(=O)Nc1ccc(C(F)(F)F)cc1` [Leflunomide], for which the H1.0 immunofluorescence intensity is 101.

As to `CCn1cc(C(=O)O)c(=O)c2ccc(C)nc21` [Nalidixic acid], the H1.0 immunofluorescence intensity was 86.1.
